Measurements as given in PubChem BioAssay (NCI).
Compounds without any hit were thinned out: in the full panel of roughly 83,000, 20% have a hit.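 Compound tested at a single concentration for 48 hours in 96-well plates; a percent growth value below 10 was scored as active.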 Active and inactive are the calls of the source.

Experiments:
Test in all cases: NCI-60 one-dose screen, 48 h (100 = growth as untreated, 0 = no growth, -100 = all killed)
HCT-15 colon = conditions: 10 µM unless noted
HT29 colon = conditions: 10 µM unless noted
SNB-75 CNS = conditions: 10 µM unless noted
SNB-19 CNS = conditions: 10 µM unless noted
U251 CNS = conditions: 10 µM unless noted
PC-3 prostate = conditions: 10 µM unless noted
SK-MEL-5 melanoma = conditions: 10 µM unless noted
UACC-62 melanoma = conditions: 10 µM unless noted
LOX IMVI melanoma = conditions: 10 µM unless noted
SK-MEL-28 melanoma = conditions: 10 µM unless noted
EKVX NSCLC = conditions: 10 µM unless noted
SN12C renal = conditions: 10 µM unless noted
UO-31 renal = conditions: 10 µM unless noted
TK-10 renal = conditions: 10 µM unless noted
CAKI-1 renal = conditions: 10 µM unless noted
CCRF-CEM leukemia = conditions: 10 µM unless noted
MOLT-4 leukemia = conditions: 10 µM unless noted
ACHN renal = conditions: 10 µM unless noted
A498 renal = conditions: 10 µM unless noted
SK-MEL-2 melanoma = conditions: 10 µM

Measured: growth

CC(C)c1cc(CNc2nc(Nc3cc(C4CC4)[nH]n3)cc(N3CCN(C)CC3)n2)on1
active: HCT-15 colon 6.83% | HT29 colon 0.12% | SNB-75 CNS -64.2% | U251 CNS 1.02% | PC-3 prostate 4.54% | SK-MEL-5 melanoma -24.2% | UACC-62 melanoma -63.5% | LOX IMVI melanoma -58.4% | SK-MEL-28 melanoma -13.9% | EKVX NSCLC 7.39% | SN12C renal 9.72% | UO-31 renal -2.19% | TK-10 renal -16.4% | CAKI-1 renal 4.85% | CCRF-CEM leukemia 8.07% | MOLT-4 leukemia 0.889%
inactive: SNB-19 CNS 13.4%

C/C(=C(/c1ccc(Cl)cc1)c1ccc(OCCN2CCCCC2)cc1)c1ccccc1
active: HT29 colon 3.98%
inactive: HCT-15 colon 24.8% | SNB-75 CNS 90.7% | SNB-19 CNS 86.7% | U251 CNS 66.5% | PC-3 prostate 66.8% | UACC-62 melanoma 64.9% | LOX IMVI melanoma 59.9% | SK-MEL-28 melanoma 91.5% | EKVX NSCLC 70.7% | SN12C renal 77% | UO-31 renal 59.7% | TK-10 renal 94.1% | ACHN renal 103% | CAKI-1 renal 89.4% | A498 renal 80.3% | CCRF-CEM leukemia 60.6% | MOLT-4 leukemia 83.4%

ClCc1ccc(-c2ccc(Cn3cnc4c(Cl)nc(Cl)nc43)cc2)cc1
active: HCT-15 colon -44.3% | HT29 colon 0.0492% | SNB-75 CNS -26.9% | SNB-19 CNS 0.603% | U251 CNS -79.2% | PC-3 prostate -95.6% | UACC-62 melanoma -13.6% | LOX IMVI melanoma -70.8% | SK-MEL-28 melanoma -29.4% | EKVX NSCLC -57.9% | TK-10 renal -67.8% | CAKI-1 renal -98.8% | CCRF-CEM leukemia -31.1% | MOLT-4 leukemia 4.29%
inactive: SK-MEL-2 melanoma 46.1% | SN12C renal 26.1%

CCCC(=O)OCC1OC(n2cnc3c(=S)nc[nH]c32)C(OC(=O)CCC)C1OC(=O)CCC (stereo not given)
inactive: HCT-15 colon 56.4% | HT29 colon 35.9% | SNB-75 CNS 52.9% | SNB-19 CNS 74.4% | U251 CNS 87.6% | PC-3 prostate 59.7% | UACC-62 melanoma 13.7% | LOX IMVI melanoma 11.7% | SK-MEL-28 melanoma 98.2% | SK-MEL-2 melanoma 12.5% | EKVX NSCLC 69.3% | SN12C renal 49.9% | UO-31 renal 32.6% | ACHN renal 41.5% | A498 renal 30.8% | CCRF-CEM leukemia 24.6% | MOLT-4 leukemia 18.6%
active: TK-10 renal 6.59%

CC(=O)c1c(C)c2cnc(Nc3ccc(N4CCNCC4)cn3)nc2n(C2CCCC2)c1=O
active: HT29 colon -22.8%
inactive: HCT-15 colon 22.4% | SNB-75 CNS 54.9% | SNB-19 CNS 50.5% | U251 CNS 37.8% | PC-3 prostate 32.9% | UACC-62 melanoma 49.9% | LOX IMVI melanoma 17.6% | SK-MEL-28 melanoma 56.4% | EKVX NSCLC 58.8% | SN12C renal 37.1% | UO-31 renal 20.2% | TK-10 renal 32.4% | ACHN renal 17.1% | CAKI-1 renal 26.3% | A498 renal 31.7% | CCRF-CEM leukemia 12.2% | MOLT-4 leukemia 11%

Cc1cnc(NC(=O)Nc2cc(Br)c(C)cc2OC[C@@H]2CNCCO2)cn1
inactive: SNB-75 CNS 26.5% | SNB-19 CNS 39.7% | U251 CNS 11.7% | PC-3 prostate 39.7% | UACC-62 melanoma 12.2% | EKVX NSCLC 25.9% | SN12C renal 39.5% | TK-10 renal 28.8% | A498 renal 18.1%
active: HCT-15 colon 6.54% | HT29 colon -6.22% | LOX IMVI melanoma -78% | SK-MEL-28 melanoma -88.7% | UO-31 renal -12.3% | ACHN renal 3.08% | CAKI-1 renal 1.9% | CCRF-CEM leukemia 4.56% | MOLT-4 leukemia 2.6%

O=C(NC1CCNCC1)c1[nH]ncc1NC(=O)c1c(Cl)cccc1Cl
inactive: HCT-15 colon 72.7% | SNB-19 CNS 12.5% | EKVX NSCLC 52.5% | SN12C renal 12.7% | UO-31 renal 70.6% | TK-10 renal 25.8% | CAKI-1 renal 45.4% | CCRF-CEM leukemia 11.2%
active: HT29 colon -26.7% | SNB-75 CNS -40.7% | U251 CNS 4.47% | PC-3 prostate 5.97% | SK-MEL-5 melanoma -12.8% | UACC-62 melanoma -41.9% | LOX IMVI melanoma 8.93% | SK-MEL-28 melanoma -14.5% | A498 renal -25.3% | MOLT-4 leukemia 5.67%

O=C1CC(c2cccc(F)c2)c2c(n[nH]c2-c2ccc(Cl)cc2)N1 (stereo not given)
inactive: HCT-15 colon 92.5% | HT29 colon 81.1% | SNB-75 CNS 97.3% | SNB-19 CNS 99.3% | U251 CNS 86.1% | PC-3 prostate 80.5% | UACC-62 melanoma 86.2% | LOX IMVI melanoma 96.9% | SK-MEL-28 melanoma 107% | SK-MEL-2 melanoma 110% | EKVX NSCLC 85.1% | SN12C renal 92.8% | UO-31 renal 79.3% | TK-10 renal 94.1% | CAKI-1 renal 77.7% | CCRF-CEM leukemia 101% | MOLT-4 leukemia 88%

Cc1cc(N(CCNc2ccnc3cc(Cl)ccc23)Cc2ccc3c(c2)OCO3)nc(N2CCCC2)n1
inactive: SNB-19 CNS 26.5% | PC-3 prostate 36.1% | UACC-62 melanoma 18.2% | EKVX NSCLC 35.8% | SN12C renal 27.9%
active: HCT-15 colon 0.301% | HT29 colon -10.2% | SNB-75 CNS -46.7% | U251 CNS -17.6% | LOX IMVI melanoma -80.9% | SK-MEL-28 melanoma -58.7% | SK-MEL-2 melanoma -39.9% | UO-31 renal -56.2% | TK-10 renal -43.5% | ACHN renal -49.1% | A498 renal -2.25% | CCRF-CEM leukemia -0.451% | MOLT-4 leukemia -17.7%

ClCc1ccc(-c2ccc(Cn3cnc4nc(Cl)nc(Cl)c43)cc2)cc1
active: HCT-15 colon -5.13% | HT29 colon -8.13% | SNB-75 CNS -2.49% | SNB-19 CNS 6.84% | U251 CNS -69.9% | PC-3 prostate -9.15% | UACC-62 melanoma -20.5% | LOX IMVI melanoma -82.6% | SK-MEL-28 melanoma 1.02% | SN12C renal -29.8% | TK-10 renal -28.4% | ACHN renal 5.65% | CAKI-1 renal -93.6% | CCRF-CEM leukemia -48.5% | MOLT-4 leukemia -42.5%
inactive: SK-MEL-2 melanoma 65.8% | EKVX NSCLC 82.7%

C[C@@H](Oc1cc(C(=O)Nc2ccc(C(=O)N3CCN(C)CC3)cc2)nnc1N)c1c(Cl)ccc(F)c1Cl
active: HT29 colon 9.76%
inactive: HCT-15 colon 46.9% | SNB-75 CNS 71.2% | SNB-19 CNS 75.7% | U251 CNS 52.1% | PC-3 prostate 52.4% | UACC-62 melanoma 62% | LOX IMVI melanoma 33.2% | SK-MEL-28 melanoma 70.9% | EKVX NSCLC 72.5% | SN12C renal 64.5% | UO-31 renal 48.4% | TK-10 renal 79.4% | ACHN renal 91.8% | CAKI-1 renal 75.5% | A498 renal 65% | CCRF-CEM leukemia 55.9% | MOLT-4 leukemia 34.8%

N#Cc1c(-c2ccc(C(F)(F)F)cc2)c(F)c(NCCC2CCC(O)C2)n2c1nc1ccccc12 (stereo not given)
inactive: HCT-15 colon 49.6% | HT29 colon 17.8% | SNB-75 CNS 68% | U251 CNS 61.4% | PC-3 prostate 37.8% | SK-MEL-5 melanoma 61.8% | UACC-62 melanoma 72.7% | SK-MEL-28 melanoma 61.8% | SK-MEL-2 melanoma 101% | EKVX NSCLC 43.8% | SN12C renal 49.1% | UO-31 renal 52.6% | TK-10 renal 83.6% | ACHN renal 61.2% | CAKI-1 renal 26.6% | A498 renal 35.4% | CCRF-CEM leukemia 17.9% | MOLT-4 leukemia 45.9%
active: LOX IMVI melanoma 6.38%

O=C(Nc1cnn2ccc(N3CCC[C@@H]3c3cc(F)ccc3F)nc12)N1CC[C@H](O)C1
inactive: HCT-15 colon 92.6% | HT29 colon 74.1% | SNB-75 CNS 29.1% | SNB-19 CNS 92% | U251 CNS 85.7% | PC-3 prostate 89.4% | UACC-62 melanoma 99% | LOX IMVI melanoma 80.1% | SK-MEL-28 melanoma 109% | EKVX NSCLC 99.5% | SN12C renal 81.1% | UO-31 renal 82.8% | TK-10 renal 99.8% | ACHN renal 103% | CAKI-1 renal 88.3% | CCRF-CEM leukemia 95.5% | MOLT-4 leukemia 96.8%
active: A498 renal 2.72%

COc1cc2c(Oc3ccc(NC(=O)C4(C(=O)Nc5ccc(F)cc5)CC4)cc3F)ccnc2cc1OCCCN1CCOCC1
active: HCT-15 colon -26% | HT29 colon -59.2% | SNB-75 CNS -96.9% | U251 CNS -57.8% | PC-3 prostate 7.39% | SK-MEL-5 melanoma -96.1% | UACC-62 melanoma -67.8% | LOX IMVI melanoma -89.5% | SK-MEL-28 melanoma -78.2% | UO-31 renal -74.4% | TK-10 renal -5.46% | CAKI-1 renal -69% | A498 renal -92.4% | CCRF-CEM leukemia -3.58% | MOLT-4 leukemia -9.06%
inactive: SNB-19 CNS 10.6% | EKVX NSCLC 25.9% | SN12C renal 14.5%

Cc1ccc(F)c(NC(=O)Nc2ccc(-c3cccc4[nH]nc(N)c34)cc2)c1
active: HCT-15 colon 7.06% | HT29 colon 2.74% | LOX IMVI melanoma -8.35% | TK-10 renal 2.19%
inactive: SNB-75 CNS 29.8% | U251 CNS 12.9% | PC-3 prostate 30.8% | UACC-62 melanoma 37.1% | SK-MEL-28 melanoma 36.1% | EKVX NSCLC 21.9% | SN12C renal 24.9% | UO-31 renal 17.6% | ACHN renal 15.4% | CAKI-1 renal 31.8% | A498 renal 30.1% | CCRF-CEM leukemia 11.4% | MOLT-4 leukemia 15.5%

Cc1c(CN2CCN(C(=O)[C@H](C)O)CC2)sc2c(N3CCOCC3)nc(-c3cnc(N)nc3)nc12
active: HCT-15 colon 2.93% | HT29 colon -13% | SNB-75 CNS -47.4% | U251 CNS 6.95% | PC-3 prostate 8.68% | SK-MEL-5 melanoma -36.3% | UACC-62 melanoma -62.6% | LOX IMVI melanoma 0.99% | SK-MEL-28 melanoma -30% | EKVX NSCLC 1.75% | SN12C renal 4.45% | UO-31 renal -30.6% | TK-10 renal -31.4% | ACHN renal -11% | CAKI-1 renal -17.8% | CCRF-CEM leukemia 7.59% | MOLT-4 leukemia 1.65%

Cc1cc(Nc2ncnc3ccc(NC4=NC(C)(C)CO4)cc23)ccc1Oc1ccn2ncnc2c1
active: HT29 colon 5.46% | TK-10 renal 1.72% | A498 renal -16%
inactive: HCT-15 colon 47.9% | SNB-75 CNS 39% | U251 CNS 36.2% | PC-3 prostate 41.3% | SK-MEL-5 melanoma 19.2% | UACC-62 melanoma 14.3% | LOX IMVI melanoma 11.2% | SK-MEL-28 melanoma 12.9% | EKVX NSCLC 41.6% | SN12C renal 33.1% | UO-31 renal 14.9% | ACHN renal 21.1% | CAKI-1 renal 13.8% | CCRF-CEM leukemia 11.7% | MOLT-4 leukemia 16.7%
